Test results from the supplement of paper PMC7366291.
Counter-ions that a name gives are not always drawn. ± gives the standard deviation of the averaged measurements.

What follows are compounds tested on Danio rerio Tg(wt1b:EGFP) embryo, pronephros (assay: pronephric angle neck segment to proximal convoluted tubule (mean of left and right), fold change vs DMSO control; higher = larger pronephric angle). Conditions: 25 µM; exposure: 24-48 hpf.
Outline: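 Dechorionated Tg(wt1b:EGFP) zebrafish embryos were incubated at 28.5°C from 24 to 48 hpf with 25 μM compound in HEPES-buffered E3 containing 0.5% DMSO and 0.003% PTU. Distances and angles between 16 manually set points on maximum projections of dorsal pronephros images were measured in Fiji, with values over 2 SD from the feature mean excluded. Each feature is a fold change relative to the mean of same-day DMSO-treated embryos.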

Structure (SMILES) | pronephric angle neck segment
O=C1NCN(c2ccccc2)C12CCN(CCCC(c1ccc(F)cc1)c1ccc(F)cc1)CC2 [Fluspirilen] | 1.028 ± 0.0059
CN(C)[C@@H]1C(O)=C(C(N)=O)C(=O)[C@@]2(O)C(O)=C3C(=O)c4c(O)ccc(Cl)c4[C@@H](O)[C@H]3C[C@@H]12 [Demeclocycline hydrochloride] | 1.06 ± 0.013
Clc1ccc(COC(Cn2ccnc2)c2ccc(Cl)cc2Cl)cc1 (configuration not stated) [Econazole nitrate] | 1.2 ± 0.0047
O=C(O)CCC(=O)c1ccc(-c2ccccc2)cc1 [Fenbufen] | 1.32 ± 0.18
C=C[C@H]1CN2CC[C@H]1C[C@@H]2[C@@H](O)c1ccnc2ccc(OC)cc12 [Quinidine hydrochloride monohydrate] | 1.01 ± 0.016
CN1CCN(C(c2ccccc2)c2ccccc2)CC1 [Cyclizine hydrochloride] | 0.952 ± 0.018
CC1(C)S[C@@H]2[C@H](NC(=O)[C@H](NC(=O)N3CCNC3=O)c3ccccc3)C(=O)N2[C@H]1C(=O)O [Azlocillin sodium salt] | 0.928 ± 0.015
